Reference: the supplement of paper PMC12819154, “High-throughput peptide-centric local stability assay extends protein–ligand identification to membrane proteins, tissues and bacteria” (Nature Structural & Molecular Biology, 2025)

Columns and labels:
[1] = target: UniProt O54950; assay: log2 fold change of pooled soluble protein (PISA), ligand vs vehicle (log2 ratio); higher = more thermally stabilized; settings: ligand concentration: 20 uM; assay format: PISA pool 52.9/55.5/58.6 C
[2] = target: UniProt P31938; assay: as above; settings: ligand concentration: 20 uM; assay format: PISA pool 52.9/55.5/58.6 C
Sequence of UniProt P31938 (P31938 whole entry): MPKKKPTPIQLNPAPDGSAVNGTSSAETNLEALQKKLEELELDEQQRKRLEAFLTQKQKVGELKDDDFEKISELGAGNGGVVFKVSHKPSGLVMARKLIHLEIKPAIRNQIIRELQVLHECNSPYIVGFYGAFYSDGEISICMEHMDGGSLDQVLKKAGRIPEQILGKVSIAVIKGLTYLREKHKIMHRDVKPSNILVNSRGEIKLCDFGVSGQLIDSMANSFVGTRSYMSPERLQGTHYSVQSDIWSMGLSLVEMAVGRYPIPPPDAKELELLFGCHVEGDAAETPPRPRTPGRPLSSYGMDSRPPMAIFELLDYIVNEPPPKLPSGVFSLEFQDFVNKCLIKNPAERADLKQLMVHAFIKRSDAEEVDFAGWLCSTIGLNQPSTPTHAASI

[3] = target: UniProt P41241; assay: as above; settings: ligand concentration: 20 uM; assay format: PISA pool 52.9/55.5/58.6 C
Sequence of UniProt P41241 (P41241 whole entry): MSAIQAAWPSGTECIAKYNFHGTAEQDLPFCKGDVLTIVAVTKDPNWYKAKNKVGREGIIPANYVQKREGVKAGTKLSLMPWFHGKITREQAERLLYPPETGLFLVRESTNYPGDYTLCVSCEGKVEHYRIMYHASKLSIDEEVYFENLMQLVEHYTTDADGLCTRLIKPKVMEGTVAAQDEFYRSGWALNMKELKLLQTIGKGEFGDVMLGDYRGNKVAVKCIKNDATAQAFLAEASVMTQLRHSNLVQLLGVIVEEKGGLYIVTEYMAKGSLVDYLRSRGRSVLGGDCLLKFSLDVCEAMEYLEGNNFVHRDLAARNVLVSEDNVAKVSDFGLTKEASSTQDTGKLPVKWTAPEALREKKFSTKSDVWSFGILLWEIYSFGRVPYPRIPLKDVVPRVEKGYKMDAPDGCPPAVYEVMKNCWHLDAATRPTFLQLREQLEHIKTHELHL

[4] = target: UniProt Q3UHJ0; assay: as above; settings: ligand concentration: 20 uM; assay format: PISA pool 52.9/55.5/58.6 C
Sequence of UniProt Q3UHJ0 (Q3UHJ0 whole entry, looked up): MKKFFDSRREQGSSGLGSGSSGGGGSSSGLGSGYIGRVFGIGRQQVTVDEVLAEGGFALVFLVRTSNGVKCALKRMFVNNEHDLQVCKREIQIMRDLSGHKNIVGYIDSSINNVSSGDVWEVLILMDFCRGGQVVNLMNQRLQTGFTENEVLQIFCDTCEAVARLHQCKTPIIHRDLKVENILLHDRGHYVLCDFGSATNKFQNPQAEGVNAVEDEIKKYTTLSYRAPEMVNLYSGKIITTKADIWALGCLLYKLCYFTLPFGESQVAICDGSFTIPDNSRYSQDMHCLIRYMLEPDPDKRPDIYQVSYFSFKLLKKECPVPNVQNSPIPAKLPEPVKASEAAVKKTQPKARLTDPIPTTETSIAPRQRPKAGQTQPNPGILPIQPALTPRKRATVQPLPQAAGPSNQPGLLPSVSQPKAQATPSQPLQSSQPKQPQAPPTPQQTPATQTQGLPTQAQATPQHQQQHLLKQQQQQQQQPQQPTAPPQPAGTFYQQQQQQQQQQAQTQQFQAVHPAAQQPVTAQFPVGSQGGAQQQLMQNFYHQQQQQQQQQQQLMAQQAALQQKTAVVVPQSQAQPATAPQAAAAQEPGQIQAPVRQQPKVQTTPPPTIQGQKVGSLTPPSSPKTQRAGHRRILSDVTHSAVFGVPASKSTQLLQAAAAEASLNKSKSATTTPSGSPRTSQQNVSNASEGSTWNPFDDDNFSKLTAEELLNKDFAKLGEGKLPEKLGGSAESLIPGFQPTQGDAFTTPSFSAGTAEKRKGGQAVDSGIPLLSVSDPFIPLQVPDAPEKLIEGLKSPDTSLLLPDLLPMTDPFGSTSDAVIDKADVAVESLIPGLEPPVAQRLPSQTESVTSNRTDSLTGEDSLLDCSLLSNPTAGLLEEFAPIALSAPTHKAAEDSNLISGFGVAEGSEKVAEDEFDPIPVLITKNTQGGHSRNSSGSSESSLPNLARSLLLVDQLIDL

[5] = target: T1, UniProt Q5F2E8; assay: as above; settings: ligand concentration: 20 uM; assay format: PISA pool 52.9/55.5/58.6 C
T1 sequence (whole entry): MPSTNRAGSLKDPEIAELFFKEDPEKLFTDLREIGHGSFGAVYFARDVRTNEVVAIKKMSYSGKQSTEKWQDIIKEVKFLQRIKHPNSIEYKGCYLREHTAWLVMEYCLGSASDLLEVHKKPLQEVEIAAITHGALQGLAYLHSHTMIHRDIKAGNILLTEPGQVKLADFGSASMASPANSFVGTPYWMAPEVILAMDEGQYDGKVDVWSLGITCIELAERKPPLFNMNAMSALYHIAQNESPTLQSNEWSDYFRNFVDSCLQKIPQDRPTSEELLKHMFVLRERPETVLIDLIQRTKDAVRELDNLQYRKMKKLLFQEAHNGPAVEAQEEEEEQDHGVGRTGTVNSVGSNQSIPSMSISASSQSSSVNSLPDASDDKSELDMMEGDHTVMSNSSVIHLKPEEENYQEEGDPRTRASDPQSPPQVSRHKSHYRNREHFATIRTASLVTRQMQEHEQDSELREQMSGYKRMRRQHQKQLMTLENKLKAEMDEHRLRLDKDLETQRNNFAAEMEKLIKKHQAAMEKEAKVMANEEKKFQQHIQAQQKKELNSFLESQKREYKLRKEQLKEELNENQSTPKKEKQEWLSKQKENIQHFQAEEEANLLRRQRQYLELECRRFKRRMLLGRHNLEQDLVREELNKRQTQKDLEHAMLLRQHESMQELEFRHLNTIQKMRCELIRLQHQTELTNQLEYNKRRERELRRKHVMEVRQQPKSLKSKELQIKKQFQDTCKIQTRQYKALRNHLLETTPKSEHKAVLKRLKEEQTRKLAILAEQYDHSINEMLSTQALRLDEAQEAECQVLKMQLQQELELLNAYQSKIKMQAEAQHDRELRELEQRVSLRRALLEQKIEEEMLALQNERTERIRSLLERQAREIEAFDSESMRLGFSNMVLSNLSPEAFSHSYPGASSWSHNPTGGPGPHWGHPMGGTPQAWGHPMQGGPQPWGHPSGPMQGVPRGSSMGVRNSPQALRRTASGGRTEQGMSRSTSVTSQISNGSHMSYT

[6] = target: UniProt Q63932; assay: as above; settings: ligand concentration: 20 uM; assay format: PISA pool 52.9/55.5/58.6 C
Sequence of UniProt Q63932 (Q63932 whole entry): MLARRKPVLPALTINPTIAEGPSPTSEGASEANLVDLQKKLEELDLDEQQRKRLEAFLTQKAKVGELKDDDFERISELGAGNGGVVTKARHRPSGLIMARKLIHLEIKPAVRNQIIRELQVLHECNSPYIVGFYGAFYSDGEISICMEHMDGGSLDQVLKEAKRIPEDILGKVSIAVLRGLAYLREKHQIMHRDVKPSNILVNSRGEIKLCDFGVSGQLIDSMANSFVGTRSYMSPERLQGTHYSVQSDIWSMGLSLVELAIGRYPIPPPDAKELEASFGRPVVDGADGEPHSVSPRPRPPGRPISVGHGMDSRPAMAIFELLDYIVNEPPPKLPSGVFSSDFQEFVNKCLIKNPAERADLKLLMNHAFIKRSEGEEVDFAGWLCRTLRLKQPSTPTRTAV

[7] = target: T2, UniProt Q64464; assay: as above; settings: ligand concentration: 20 uM; assay format: PISA pool 52.9/55.5/58.6 C
T2 sequence (whole entry): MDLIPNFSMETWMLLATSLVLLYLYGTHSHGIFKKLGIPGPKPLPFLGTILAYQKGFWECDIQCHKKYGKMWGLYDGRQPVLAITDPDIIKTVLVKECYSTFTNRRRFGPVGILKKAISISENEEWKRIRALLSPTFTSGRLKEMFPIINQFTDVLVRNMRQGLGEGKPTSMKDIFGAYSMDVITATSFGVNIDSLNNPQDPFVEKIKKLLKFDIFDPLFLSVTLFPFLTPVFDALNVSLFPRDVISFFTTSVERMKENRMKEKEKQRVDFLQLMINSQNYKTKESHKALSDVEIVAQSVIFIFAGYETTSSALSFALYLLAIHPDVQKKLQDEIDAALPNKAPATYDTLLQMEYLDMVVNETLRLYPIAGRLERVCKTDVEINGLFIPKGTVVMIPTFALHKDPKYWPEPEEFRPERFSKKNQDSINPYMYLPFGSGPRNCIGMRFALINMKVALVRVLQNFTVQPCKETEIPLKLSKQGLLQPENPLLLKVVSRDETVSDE

[8] = target: T3, UniProt Q6PIU9; assay: as above; settings: ligand concentration: 20 uM; assay format: PISA pool 52.9/55.5/58.6 C
T3 sequence (whole entry): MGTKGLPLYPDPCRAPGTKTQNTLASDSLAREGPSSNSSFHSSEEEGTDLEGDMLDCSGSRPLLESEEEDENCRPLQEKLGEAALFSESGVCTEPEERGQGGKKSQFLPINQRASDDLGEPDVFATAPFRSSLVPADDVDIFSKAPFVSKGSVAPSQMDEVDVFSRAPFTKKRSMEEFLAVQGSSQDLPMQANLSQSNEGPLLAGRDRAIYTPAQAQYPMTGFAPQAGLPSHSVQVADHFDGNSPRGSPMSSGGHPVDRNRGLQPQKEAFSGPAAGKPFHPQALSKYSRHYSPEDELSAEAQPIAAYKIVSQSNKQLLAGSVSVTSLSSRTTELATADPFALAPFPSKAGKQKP

[9] = target: UniProt Q8BRK8; assay: as above; settings: ligand concentration: 20 uM; assay format: PISA pool 52.9/55.5/58.6 C
Sequence of UniProt Q8BRK8 (Q8BRK8 whole entry): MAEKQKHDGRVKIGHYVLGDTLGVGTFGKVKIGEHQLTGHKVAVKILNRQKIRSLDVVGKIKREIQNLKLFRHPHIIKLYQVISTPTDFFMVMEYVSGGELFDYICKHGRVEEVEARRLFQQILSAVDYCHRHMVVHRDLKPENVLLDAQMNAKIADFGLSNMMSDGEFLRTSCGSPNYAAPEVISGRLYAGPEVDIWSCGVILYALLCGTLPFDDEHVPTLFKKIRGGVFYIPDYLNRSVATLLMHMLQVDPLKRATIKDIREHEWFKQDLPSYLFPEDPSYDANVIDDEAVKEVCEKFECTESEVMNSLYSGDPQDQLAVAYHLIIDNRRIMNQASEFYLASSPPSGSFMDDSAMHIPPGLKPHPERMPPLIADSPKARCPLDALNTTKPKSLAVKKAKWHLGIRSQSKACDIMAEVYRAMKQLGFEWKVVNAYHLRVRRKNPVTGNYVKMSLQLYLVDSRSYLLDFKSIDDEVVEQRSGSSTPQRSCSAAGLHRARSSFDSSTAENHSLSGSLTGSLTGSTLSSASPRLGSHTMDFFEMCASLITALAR

[10] = target: UniProt Q8BTW9; assay: as above; settings: ligand concentration: 20 uM; assay format: PISA pool 52.9/55.5/58.6 C
Sequence of UniProt Q8BTW9 (Q8BTW9 whole entry): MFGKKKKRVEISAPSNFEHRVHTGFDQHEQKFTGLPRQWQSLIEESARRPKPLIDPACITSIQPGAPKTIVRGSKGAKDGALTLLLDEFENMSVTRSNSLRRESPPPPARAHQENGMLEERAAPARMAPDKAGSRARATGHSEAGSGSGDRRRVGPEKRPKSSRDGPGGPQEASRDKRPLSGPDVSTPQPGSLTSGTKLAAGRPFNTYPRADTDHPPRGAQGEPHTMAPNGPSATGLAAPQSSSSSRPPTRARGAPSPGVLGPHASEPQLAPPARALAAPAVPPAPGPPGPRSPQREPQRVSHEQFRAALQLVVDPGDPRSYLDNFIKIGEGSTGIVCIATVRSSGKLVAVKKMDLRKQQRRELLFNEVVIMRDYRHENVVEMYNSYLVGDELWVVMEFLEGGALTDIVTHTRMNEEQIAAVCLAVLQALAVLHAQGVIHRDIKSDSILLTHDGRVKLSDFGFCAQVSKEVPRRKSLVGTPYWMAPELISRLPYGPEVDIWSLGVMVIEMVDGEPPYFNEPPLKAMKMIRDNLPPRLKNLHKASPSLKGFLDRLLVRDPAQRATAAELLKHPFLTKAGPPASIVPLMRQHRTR

[11] = target: T4, UniProt Q8BYY4; assay: as above; settings: ligand concentration: 20 uM; assay format: PISA pool 52.9/55.5/58.6 C
T4 sequence (whole entry): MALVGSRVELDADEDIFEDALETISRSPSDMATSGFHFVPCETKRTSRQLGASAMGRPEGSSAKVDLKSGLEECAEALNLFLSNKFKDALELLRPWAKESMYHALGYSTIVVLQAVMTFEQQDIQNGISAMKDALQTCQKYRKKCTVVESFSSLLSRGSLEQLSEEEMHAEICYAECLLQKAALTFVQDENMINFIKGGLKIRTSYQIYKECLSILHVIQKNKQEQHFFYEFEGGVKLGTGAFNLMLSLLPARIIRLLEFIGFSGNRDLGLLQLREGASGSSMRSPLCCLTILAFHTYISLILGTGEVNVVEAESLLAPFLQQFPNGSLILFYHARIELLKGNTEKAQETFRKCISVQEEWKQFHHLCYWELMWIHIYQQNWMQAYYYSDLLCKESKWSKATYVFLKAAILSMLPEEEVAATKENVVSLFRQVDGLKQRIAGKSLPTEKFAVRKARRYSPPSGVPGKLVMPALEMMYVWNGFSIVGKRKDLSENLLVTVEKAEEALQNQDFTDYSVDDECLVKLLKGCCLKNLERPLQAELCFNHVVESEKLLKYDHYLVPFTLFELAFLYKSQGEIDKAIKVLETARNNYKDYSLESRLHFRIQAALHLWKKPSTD

[12] = target: UniProt Q9EQ20; assay: as above; settings: ligand concentration: 20 uM; assay format: PISA pool 52.9/55.5/58.6 C
Sequence of UniProt Q9EQ20 (Q9EQ20 whole entry): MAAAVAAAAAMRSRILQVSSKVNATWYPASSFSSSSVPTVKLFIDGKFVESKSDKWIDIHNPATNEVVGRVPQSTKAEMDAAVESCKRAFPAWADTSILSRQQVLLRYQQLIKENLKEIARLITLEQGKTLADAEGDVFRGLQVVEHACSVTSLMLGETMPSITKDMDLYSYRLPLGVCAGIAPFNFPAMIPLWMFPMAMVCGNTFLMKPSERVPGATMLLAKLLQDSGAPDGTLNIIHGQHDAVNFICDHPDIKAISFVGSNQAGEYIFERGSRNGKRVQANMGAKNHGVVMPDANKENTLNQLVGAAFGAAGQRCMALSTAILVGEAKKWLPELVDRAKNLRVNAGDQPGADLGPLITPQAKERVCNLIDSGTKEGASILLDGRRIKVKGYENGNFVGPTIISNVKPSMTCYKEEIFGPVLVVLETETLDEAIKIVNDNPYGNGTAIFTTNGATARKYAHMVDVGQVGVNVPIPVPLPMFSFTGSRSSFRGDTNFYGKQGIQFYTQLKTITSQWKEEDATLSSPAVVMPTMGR

[13] = target: T5, UniProt Q9JI10; assay: as above; settings: ligand concentration: 20 uM; assay format: PISA pool 52.9/55.5/58.6 C
T5 sequence (whole entry): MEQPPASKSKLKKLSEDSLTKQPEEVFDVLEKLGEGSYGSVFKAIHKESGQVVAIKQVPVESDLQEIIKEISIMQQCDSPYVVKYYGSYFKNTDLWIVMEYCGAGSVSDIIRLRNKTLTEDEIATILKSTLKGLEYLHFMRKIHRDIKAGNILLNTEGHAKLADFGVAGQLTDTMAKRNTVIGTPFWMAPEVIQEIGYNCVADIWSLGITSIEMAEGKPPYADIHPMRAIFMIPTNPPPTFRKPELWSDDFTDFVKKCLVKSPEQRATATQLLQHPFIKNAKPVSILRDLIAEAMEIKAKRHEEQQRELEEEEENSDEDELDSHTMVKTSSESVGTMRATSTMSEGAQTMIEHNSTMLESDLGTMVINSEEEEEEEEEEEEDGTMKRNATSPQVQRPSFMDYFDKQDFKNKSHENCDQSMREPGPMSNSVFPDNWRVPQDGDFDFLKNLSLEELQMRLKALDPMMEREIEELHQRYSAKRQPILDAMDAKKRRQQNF

[14] = target: T6, UniProt Q9R092; assay: as above; settings: ligand concentration: 20 uM; assay format: PISA pool 52.9/55.5/58.6 C
T6 sequence (whole entry): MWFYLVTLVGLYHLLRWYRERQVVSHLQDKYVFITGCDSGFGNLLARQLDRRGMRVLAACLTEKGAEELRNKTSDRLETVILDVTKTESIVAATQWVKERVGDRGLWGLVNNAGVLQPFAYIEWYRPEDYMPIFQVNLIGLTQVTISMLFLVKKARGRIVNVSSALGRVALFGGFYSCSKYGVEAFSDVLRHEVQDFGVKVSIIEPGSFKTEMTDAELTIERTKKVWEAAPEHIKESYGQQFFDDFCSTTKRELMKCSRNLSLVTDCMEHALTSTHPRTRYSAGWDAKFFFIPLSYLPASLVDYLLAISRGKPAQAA

[15] = target: T7, UniProt Q9R257; assay: as above; settings: ligand concentration: 20 uM; assay format: PISA pool 52.9/55.5/58.6 C
T7 sequence (whole entry): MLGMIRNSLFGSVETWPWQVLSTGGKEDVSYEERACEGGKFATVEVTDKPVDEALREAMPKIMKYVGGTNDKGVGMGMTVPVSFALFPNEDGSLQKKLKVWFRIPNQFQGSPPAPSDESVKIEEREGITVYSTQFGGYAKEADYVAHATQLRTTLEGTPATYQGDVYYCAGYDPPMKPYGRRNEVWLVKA

[16] = target: T8, UniProt P0AEX5; assay: log2 fold change of tryptic peptide abundance, ligand vs vehicle (limited proteolysis) (log2 ratio); higher = more trypsin-susceptible (destabilized); settings: peptide sequence: EAVMDSVVR; peptide start residue: 177; ligand concentration: 5 mM; sample: E. coli desalted lysate; replicate design: treated before aliquoting
T8 sequence (whole entry): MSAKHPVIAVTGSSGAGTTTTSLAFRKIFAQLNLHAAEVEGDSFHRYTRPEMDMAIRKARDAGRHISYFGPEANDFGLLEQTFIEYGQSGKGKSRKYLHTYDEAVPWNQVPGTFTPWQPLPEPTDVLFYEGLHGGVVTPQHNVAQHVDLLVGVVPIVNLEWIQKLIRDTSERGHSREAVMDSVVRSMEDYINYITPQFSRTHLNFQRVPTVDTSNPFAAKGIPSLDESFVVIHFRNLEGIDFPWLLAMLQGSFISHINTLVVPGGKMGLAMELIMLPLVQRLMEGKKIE
Experimental: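 HT-PELSA: desalted E. coli K-12 BW25113 lysate (with 12 mM MgCl2) incubated with 5 mM ATP (pH 7) or water for 30 min at 25 C, then a 4 min trypsin pulse at 22 C. Peptides were quantified by DIA-MS (4 replicates). Value is the peptide log2 fold change (treated/control); negative = stabilized. Scale: negative = ligand-stabilized region.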
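For log2 fold change of tryptic peptide abundance, ligand vs vehicle (limited proteolysis) in this document: lysate desalted by size exclusion to strip endogenous ATP, peptide intensities built from DIA-NN precursor signals, and peptides missing any value discarded before comparison.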

Sequence of UniProt O54950 (O54950 whole entry): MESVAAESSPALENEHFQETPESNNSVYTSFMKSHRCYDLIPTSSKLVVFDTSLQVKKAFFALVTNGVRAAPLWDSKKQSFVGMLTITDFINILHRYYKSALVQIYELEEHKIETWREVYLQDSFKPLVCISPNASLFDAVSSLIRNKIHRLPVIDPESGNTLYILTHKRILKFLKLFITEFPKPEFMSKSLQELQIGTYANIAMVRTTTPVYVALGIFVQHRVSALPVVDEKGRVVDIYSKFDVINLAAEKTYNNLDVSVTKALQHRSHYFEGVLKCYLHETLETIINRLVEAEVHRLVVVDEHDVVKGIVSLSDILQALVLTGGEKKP

CN[C@@H]1C[C@H]2O[C@@](C)([C@@H]1OC)n1c3ccccc3c3c4c(c5c6ccccc6n2c5c31)C(=O)NC4 [staurosporine]
log2 fold change of pooled soluble protein [1]: 0.645
log2 fold change of pooled soluble protein [2]: 2.14
log2 fold change of pooled soluble protein [3]: 1.02
log2 fold change of pooled soluble protein [4]: 1.91
log2 fold change of pooled soluble protein [5]: 1.2
log2 fold change of pooled soluble protein [6]: 2.18
log2 fold change of pooled soluble protein [7]: 0.447
log2 fold change of pooled soluble protein [8]: 0.619
log2 fold change of pooled soluble protein [9]: 0.661
log2 fold change of pooled soluble protein [10]: 1.36
log2 fold change of pooled soluble protein [11]: 0.552
log2 fold change of pooled soluble protein [12]: 0.615
log2 fold change of pooled soluble protein [13]: 1.77
log2 fold change of pooled soluble protein [14]: 0.855
log2 fold change of pooled soluble protein [15]: 0.471

Nc1ncnc2c1ncn2[C@@H]1O[C@H](COP(=O)(O)OP(=O)(O)OP(=O)(O)O)[C@@H](O)[C@H]1O [adenosine 5'-triphosphate]
log2 fold change [16]: 0.659
